Data on 20 compounds can be found in PubChem BioAssay (NCI).

Assay [1] is described as follows: NCI Yeast Anticancer Drug Screen. Data for the rad50 strain (AID 155).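 Note: 0% = growth of vehicle-only cultures of the same strain.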 Conditions: S. cerevisiae rad50 strain growth inhibition; at 50.0 µM; active compounds read high. The method, boiled down:
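Growth of the mutant yeast was measured after compound exposure and referenced to vehicle-treated cultures.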

Assay [2] is described as follows: NCI Yeast Anticancer Drug Screen. Data for the mec2-1 strain (AID 157). Conditions: S. cerevisiae mec2-1 strain, at 50.0 µM, active compounds read high. The method, boiled down: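 Mutant yeast (mec2-1) grown with compound; growth inhibition relative to vehicle control reported.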
Assay [3] in a line: NCI Yeast Anticancer Drug Screen. Data for the sgs1 mgt1 strain (AID 161).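 Note: 0% = growth of cultures given vehicle only.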 The settings on record: S. cerevisiae sgs1 mgt1 strain, at 50.0 µM, active compounds read high. In outline:
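Compounds are added to genetically altered yeast, and growth is compared with cultures given vehicle alone to give percent inhibition.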

A short description of assay [4]: NCI Yeast Anticancer Drug Screen. Data for the cln2 rad14 strain (AID 165).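 Note: 0% = growth equal to vehicle treated cultures.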 The settings on record: S. cerevisiae cln2 rad14 strain, at 50.0 µM, active compounds read high. In outline:
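Readout is yeast growth inhibition versus vehicle-treated controls, using a strain with cln2 and rad14 alterations exposed to compound.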

Assay [5] is described as follows: NCI Yeast Anticancer Drug Screen. Data for the bub3 strain (AID 167). The settings on record: S. cerevisiae bub3 mutant strain, at 50.0 µM, active compounds read high. In outline: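 Whole-cell yeast assay. The mutant strain was incubated with compounds, and growth inhibition was determined by comparison with vehicle-treated cells.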
Assay [6] in a line: NCI Yeast Anticancer Drug Screen. Data for the mlh1 rad18 strain (AID 175). The settings on record: S. cerevisiae mlh1 rad18 strain growth inhibition; at 50.0 µM; active compounds read high. In outline: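 Genetically defined yeast (DNA repair-deficient) exposed to compounds; growth inhibition determined relative to vehicle.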

Structures are written as SMILES. This is part of a sample that, as a whole, favours compounds with a hit. Of some 79,000 tested, about 15% had one in any assay. Unmarked numbers belong to inactive results. Active and inactive are the calls of the source. Cut-off read from the data, not from the text of the source: active = growth inhibition above about 70%; inactive = the rest.

For the compound `CN(C)C1C(=O)C(C(=O)NP(=O)(NCCCO)N(CCCl)CCCl)=C(O)C2(O)C(=O)C3=C(O)c4c(O)cccc4C(C)(O)C3CC12` (stereo not given), the growth inhibition is 27.6% in assay [1]; 20.1% in assay [2]; 21.9% in assay [3]; 15.3% in assay [4]; 25.6% in assay [5]; 6.9% in assay [6].
For `C[C@]12CCc3nonc3C1CC[C@@H]1C2CC[C@@]2(C)C1CC[C@@H]2O` (stereo not given in full), the growth inhibition in assay [1] is 3.65%; in assay [2], -0.65%; in assay [3] it was -0.4%; in assay [4], -53.1%; in assay [5], -7.55%; in assay [6] it was -2.1%.
For `CCC(=O)OC1(c2ccccc2)CCN(CCC(=O)c2ccccc2)CC1C` (stereo not given), the growth inhibition in assay [1] is 48.6%; in assay [2] it was 36.6%; in assay [3], 47.8%; in assay [4], 38.6%; in assay [5], 27.1%; in assay [6], 37.3%.
In the case of `CCc1cc[c]([Sb](=[O])([OH])[OH])cc1`, the growth inhibition in assay [1] is 3.5%; in assay [2], -7.15%; in assay [3] it was 9.1%; in assay [4], 22.5%; in assay [5], 4.1%; in assay [6], 3.2%.
On to `CC1=CC(=O)[C@@H](O)[C@]2(C)[C@H]3[C@@]4(O)OC[C@]35[C@H]([C@@H](C)[C@H]4O)[C@@H](O)C(=O)O[C@@H]5C[C@@H]12`, for which the growth inhibition in assay [1] was 41.8%; in assay [2], 9.7%; in assay [3] it was 36%; in assay [4], 30.2%; in assay [5] it was 15.2%; in assay [6], 35.9%.
As for `CCCCCCCCCCCCCCCC(=O)OCC1OC(OC)C2NP(=O)(N(CCCl)CCCl)OC1C2O` (stereo not given), the growth inhibition is 35.4% in assay [1]; -13.3% in assay [2]; -40.4% in assay [3]; -20.9% in assay [4]; 66.7% in assay [5]; 73% (active) in assay [6].
Regarding `NC(=O)c1cc([N+](=O)[O-])cc([N+](=O)[O-])c1N(CCCl)CCCl`, the growth inhibition in assay [1] was -3%; in assay [2], -10.9%; in assay [3] it was -15.4%; in assay [4], -3.8%; in assay [5], -8.95%; in assay [6] it was -14.6%.
`CC(Nc1c([N+](=O)[O-])ccc(C(=O)NCCN(C)C)c1[N+](=O)[O-])C(=O)Nc1ccc(N(CCCl)CCCl)cc1` (stereo not given): the growth inhibition in assay [1] was -34.6%; in assay [2] it was -9.75%; in assay [3] it was 0.75%; in assay [4], 7.35%; in assay [5], -8.05%; in assay [6] it was -7.75%.
As to `Cc1ccc(OP(=O)(Oc2ccc(C)cc2)Oc2ccc(C)cc2)cc1.Cc1ccc(OP(=O)(Oc2ccc(C)cc2)Oc2ccc(C)cc2)cc1.[Cl][Cr]([Cl])[Cl]`, the growth inhibition in assay [1] was -1.05%; in assay [2] it was -3.05%; in assay [3], -2.1%; in assay [4], -7%; in assay [5], 0.9%; in assay [6], 4.45%.
For the compound `COc1ccc2c(c1)C1(C)CCN(CCc3ccccc3)C(C2)C1C` (stereo not given), the growth inhibition in assay [1] is 24.9%; in assay [2] it was 15.4%; in assay [3] it was 20.7%; in assay [4], 0.05%; in assay [5] it was 6.25%; in assay [6] it was 24.4%.
On to `C/C(CCl)=N\NC1=NC(C)(CCl)P(=O)(NNc2ncccn2)S1` (stereo not given), for which the growth inhibition in assay [1] was 8.05%; in assay [2], 11.2%; in assay [3], 5.2%; in assay [4], 11%; in assay [5], 8.85%; in assay [6], 7.35%.
Turning to `[C-]#[O+].[C-]#[O+].[C-]#[O+].[C-]#[O+].[Fe].[N-]=C(C(F)(F)F)C(F)(F)F`, the growth inhibition was -16.4% in assay [1]; -19.8% in assay [2]; -11.7% in assay [3]; -0.25% in assay [4]; -11.2% in assay [5]; -25.4% in assay [6].
On to `COc1ccc(N)cc1OC`, for which the growth inhibition in assay [1] was -2.15%; in assay [2], 1.35%; in assay [3], -4.8%; in assay [4], -12.2%; in assay [5], 6.7%; in assay [6] it was -5.4%.
In the case of `COC(=O)C(C)N(CCCl)P1(=O)OCCCN1CCCl` (stereo not given), the growth inhibition is 49.2% in assay [1]; 24.8% in assay [2]; -6.15% in assay [3]; 8.7% in assay [4]; -20.6% in assay [5]; 20.6% in assay [6].
On to `O=C(O)c1ccccc1Cl`, for which the growth inhibition was -8% in assay [1]; -11.5% in assay [2]; 3.75% in assay [3]; 30.9% in assay [4]; 5.2% in assay [5]; 16.4% in assay [6].
On to `CCCCC(CC)CC1C(=O)NC(=S)NC1=O` (stereo not given), for which the growth inhibition in assay [1] is -3.7%; in assay [2], 5.55%; in assay [3], -17.8%; in assay [4], -37.1%; in assay [5], -0.05%; in assay [6] it was 6.35%.
Turning to `Oc1cc(Cl)ccc1Cl`, the growth inhibition is 98.2% (active) in assay [1]; 99% (active) in assay [2]; 98.6% (active) in assay [3]; 96.5% (active) in assay [4]; 99% (active) in assay [5]; 98.8% (active) in assay [6].
Consider `c1ccc(-c2cc(-c3ccccc3)c(OOc3c(-c4ccccc4)cc(-c4ccccc4)cc3-c3ccccc3)c(-c3ccccc3)c2)cc1`, for which the growth inhibition in assay [1] was -6.7%; in assay [2], -0.7%; in assay [3] it was -0.95%; in assay [4], -27.9%; in assay [5], -10%; in assay [6], 16.6%.
In the case of `O=C1OCC2(CO)SC(c3ccccc3)NC12` (stereo not given), the growth inhibition was -11.1% in assay [1]; -0.3% in assay [2]; -17.1% in assay [3]; -20.6% in assay [4]; -4.6% in assay [5]; -7.45% in assay [6].
Turning to `CCOC(=S)S.[Ag]`, the growth inhibition in assay [1] was 1.6%; in assay [2], -17.4%; in assay [3], -2.05%; in assay [4], -31.6%; in assay [5], -15.2%; in assay [6], 14.4%.
